This passage reports AC50 results from PubChem BioAssay (EPA / NIEHS).

The source made the active and inactive calls. The calls were made as follows: active = hit-call score of the fitted dose curve at least 0.9, where 1 is the maximum; inactive = score below 0.9.

This assay relates to TTR (gene 7276). In words: CCTE_GLTED_hTTR_0.125uM: CCTE's human Transthyretin (hTTR) Inhibition Assay, with 0.125uM TTR, Great Lakes Toxicology and Ecology Division (GLTED) Lab (AID 2284431). Here is the method: CCTE_GLTED_hTTR is a cell-free, single-readout assay designed to test the chemicals' ability to displace T4 from the human transthyretin (TTR) protein. TTR (at 0.125uM or 0.5uM) is incubated in presence of test chemical for 2 hours during which disrupting chemicals displace ANSA from the TTR protein. Results read fluorescence at 380 excitation and 475 emission.CCTE_GLTED_hTTR_0.125uM is the assay component measured from the CCTE_GLTED_hTTR assay. It is designed to make measurements of fluorescent polarization, using a form of binding reporter, as detected with Fluorescence signals by Fluorescence technology.Data from the assay component CCTE_GLTED_hTTR_0.125uM was analyzed at the assay endpoint CCTE_GLTED_hTTR_0.125uM in the positive analysis fitting direction relative to DMSO as the negative control and baseline of activity. Using a type of binding reporter, loss-of-signal activity can be used to understand a chemical's ability to displace T4 from transthyretin. To generalize the intended target to other relatable targets, this assay endpoint is annotated to the 'transporter' intended target family, where the subfamily is 'hormone carrier protein'.
Human transthyretin (TTR) assay, developed at Great Lakes Toxicology and Ecology Division (GLTED) within the EPA's Center for Computational Toxicology and Exposure (CCTE), is designed to test the chemicals' ability to displace T4 from the TTR protein. TTR (0.125uM) is incubated in presence of test chemical for 2 hours during which disrupting chemicals displace ANSA from the TTR protein. Results read fluorescence at 380 excitation and 475 emission.
Consider `CN(C)c1ccc(N=Nc2ccccc2C(=O)O)cc1`, for which the AC50 (commonly the concentration giving half of the maximal activity seen) is 8.96 µM (active). For the compound `CCCCCCCC/C=C\CCCCCCCC(=O)O`, the AC50 is 3.32 µM (active).

In the case of `O=S1(=O)OC(c2ccc(O)cc2)(c2ccc(O)cc2)c2ccccc21`, the concentration at half-maximal activity (AC50) is 3.34 µM (active).

As for `CCCCC/C=C\C/C=C\CCCCCCCC(=O)OC`, the AC50 was 9.84 µM (active). The value for `O=c1cc(-c2ccccc2)oc2ccccc12` was 10.8 µM (active); that for `CCCCCCCCCCOS(=O)(=O)O` was 3.68 µM (active); that for `Oc1ccc(Cl)cc1Cc1cc(Cl)ccc1O` was 0.129 µM (active). Under `CCCCCCCCCCCCCOP(=O)(O)O` stands 0.78 µM (active). The value for `COC(=O)c1c(C)cc(O)c(C)c1O` was 1.29 µM (active); that for `CCCCC(CC)CCC(CC(C)C)OS(=O)(=O)O` (stereo unspecified) was 0.382 µM (active). In the case of `CC1=NN(c2cc(S(=O)(=O)O)ccc2Cl)C(=O)C1N=Nc1ccccc1` (stereo unspecified), the concentration at half-maximal activity (AC50) was 5.76 µM (active).
